# Data as given in PubChem BioAssay.
# Results with a measured potency or affinity are listed apart. Activity calls are given as the source filed them.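 How the source made its calls: active means a dose-response fit showing signal loss, with half-maximal concentration no higher than twice the top tested dose; inconclusive means flat fit between 30% and 70% signal loss, or poor fit; inactive means the rest.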
# Assay: HepG2 cell cytotoxicity, dose response, cytotoxicity control, cherry-picks, set 2 (AID 687002)
# Conditions: HepG2 viability, ATP luminescence (CellTiter-Glo), 48 h; series mostly up to 26 µM
row,Compound,outcome
1,C[C@@H]1CN([C@@H](C)CO)S(=O)(=O)c2ccc(C#Cc3ccccn3)cc2O[C@H]1CN(C)Cc1ccccc1,inactive
2,CCOc1ccc(C(=O)NC(=S)Nc2ccccc2N2CCC(C)CC2)cc1[N+](=O)[O-],inactive
3,C[C@@H]1CN([C@H](C)CO)C(=O)c2cc(NS(=O)(=O)c3ccc(Cl)cc3)ccc2O[C@H]1CN(C)S(=O)(=O)c1ccc(F)cc1,inactive
4,C[C@H]1CN([C@@H](C)CO)C(=O)Cc2cc(NC(=O)CCCCCC(=O)Nc3ccccc3N)ccc2O[C@H]1CN(C)Cc1ccc2c(c1)OCO2,inactive
5,COc1ccccc1CN1CC[C@H]2[C@H](CO)Nc3ccc(C#Cc4ccccc4)cc3[C@H]21,inactive
6,Cc1ccc(NC(=O)C2(C)CCN2C(=O)CC2CCCC2)cc1 (centres undefined),inactive
7,O=C(Nc1ccccc1)N[C@@H]1CC[C@@H](CCNC(=O)c2ccccc2F)O[C@H]1CO,inactive
8,CCC(=O)Nc1ccc2c(c1)C(=O)N(C)C[C@@H](OC)[C@H](C)CN[C@@H](C)CO2,inactive
9,COc1ccccc1C(=O)Nc1ccc2c(c1)OC[C@H](C)N(C(C)=O)C[C@H](C)[C@H](OC)CN(C)C2=O,inactive
10,CC(C)(C)NC(=O)CSc1ncnc2c1cnn2-c1ccccc1,inactive
11,CC(C)NC(=O)Nc1ccc2c(c1)C(=O)N([C@@H](C)CO)C[C@@H](C)[C@@H](CN(C)S(=O)(=O)c1ccc(Cl)cc1)OCCCC[C@@H](C)O2,inactive
12,C/C=C/c1ccc([C@@H]2[C@@H](CO)N3CCCCN(C(=O)Nc4ccc(OC)cc4)C[C@H]23)cc1,inactive
13,C[C@@H]1CCCCO[C@@H](CN(C)Cc2ccc3c(c2)OCO3)[C@@H](C)CN([C@H](C)CO)C(=O)c2cc(NS(=O)(=O)c3ccc(F)cc3)ccc2O1,inactive
14,CCCN1CCCC[C@H]1C(=O)Nc1c(C)cccc1C,inactive
15,C[C@@H]1CN([C@@H](C)CO)S(=O)(=O)c2ccc(-c3ccccc3)cc2O[C@H]1CN(C)C(=O)C1CCCCC1,inactive
16,O=C([C@H]1[C@H](CO)[C@H]2Cn3c(cccc3=O)[C@H]2N1CCC(F)(F)F)N1CCCCC1,inactive
17,CO[C@H]1CN(C)C(=O)c2cc(NS(=O)(=O)CC(F)(F)F)ccc2OC[C@@H](C)N(Cc2cccnc2)C[C@@H]1C,inactive
18,C[C@@H]1CN([C@H](C)CO)C(=O)c2cc(C#CC(C)(C)O)cnc2O[C@@H]1CN(C)Cc1cncnc1,inactive
19,CC=Cc1ccc2n(c1=O)C[C@H]1[C@H](CO)[C@@H](C(=O)N3CCc4ccccc4C3)N(C(=O)C3CC3)[C@@H]21 (mixture of isomers),inactive
20,C[C@H]1CN([C@@H](C)CO)C(=O)c2cc(NC(=O)Nc3cccc4ccccc34)ccc2O[C@@H]1CN(C)C(=O)Nc1ccc(C(F)(F)F)cc1,inactive

row,Compound,outcome
1,C[C@@H]1CN([C@@H](C)CO)C(=O)c2c(c3ccccc3n2C)-c2ccccc2CO[C@@H]1CN(C)S(=O)(=O)c1ccc(Cl)cc1,inactive
2,CCC(C(=O)Nc1c(C)cc(C)cc1C)N1CCCCCC1 (centres undefined),inactive
3,C[C@@H]1CCCCO[C@@H](CN(C)Cc2ccc(C(F)(F)F)cc2)[C@@H](C)CN([C@@H](C)CO)C(=O)c2cc(NS(=O)(=O)c3cn(C)cn3)ccc2O1,inactive
4,COc1ccccc1C(=O)Nc1ccc2c(c1)C(=O)N(C)C[C@@H](OC)[C@H](C)CN(C)[C@@H](C)CO2,inactive
5,C[C@H](CO)N1C[C@H](C)[C@H](CN(C)Cc2cccc(C(F)(F)F)c2)OCc2cnnn2CCCC1=O,inactive
6,Cc1ccccc1CN(C)C[C@H]1OCc2cn(nn2)CCCC(=O)N([C@@H](C)CO)C[C@H]1C,inactive
7,C[C@H](CO)N1C[C@H](C)[C@H](CN(C)Cc2cccnc2)Oc2ncc(C#CC3(O)CCCC3)cc2C1=O,inactive
8,Cc1cccc(N2CCN(C(=O)C3CCC(=O)N3C(C)C)CC2C)c1 (centres undefined),inactive
9,C[C@@H]1CN([C@@H](C)CO)C(=O)c2cc(N(C)C)ccc2O[C@@H]1CN(C)C(=O)Nc1ccc(C(F)(F)F)cc1,inactive
10,COCCNC(=O)C[C@H]1C=C[C@@H](NS(=O)(=O)c2ccc(C)cc2)[C@H](CO)O1,inactive
11,Cc1cccc(C)c1NC(=O)C(C)N1CCCC1 (centres undefined),inactive
12,O=C(C1CCOCC1)N1CC[C@@H]2[C@H]1c1cc(Br)ccc1N[C@@H]2CO,inactive
13,C[C@H](CO)N1C[C@H](C)[C@H](CN(C)Cc2ccccc2)Oc2cc(C#Cc3ccccn3)ccc2S1(=O)=O,inactive
14,CCCC#Cc1cnc2c(c1)C(=O)N([C@@H](C)CO)C[C@H](C)[C@H](CN(C)C(=O)Nc1cccc(F)c1)O2,inactive
15,CO[C@@H]1CN(C)C(=O)c2ccc(NC(=O)C3CC3)cc2OC[C@H](C)N(C(=O)c2ccncc2)C[C@H]1C,inactive
16,Cc1cccc(-c2ccc([C@@H]3[C@H]4CN(C(=O)c5ccc6c(c5)OCO6)CCCCN4[C@H]3CO)cc2)c1,inactive
17,O=C(c1cccnc1)N1CCC(Oc2ccc(C(=O)N3CCCC(O)C3)cc2)CC1 (centres undefined),inactive
18,COc1ccccc1CNC(=O)C[C@@H]1CC[C@@H]2[C@H](COc3ccc(NC(C)=O)cc3C(=O)N2C)O1,inactive
19,C[C@@H]1CCCCO[C@H](CN(C)Cc2ccc3c(c2)OCO3)[C@H](C)CN([C@H](C)CO)C(=O)c2cc(NC(=O)Nc3cccc4ccccc34)ccc2O1,inactive
